# Source: PubChem BioAssay (NCATS)
# Records with an inconclusive call do not appear. Where a call stands in place of a potency, no number is given. Calls of active or inactive are those of the source. Unless noted, calls come from the whole dose curve; as a rule, active = well fitted curve in the direction sought with a large enough effect; inconclusive = small, poorly fitted or top-dose-only effect, or another doubt; inactive = no such curve, though single readings can be large; an effect the other way counts as inactive or inconclusive.
# Assays:
# [1] = P-glycoprotein substrates identified in KB-3-1 adenocarcinoma cell line, qHTS therapeutic library screen (AID 1346986); note: nearly all actives have a fitted effect of over 60% in size;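 note: potency is the fitted concentration of half-maximal effect; potency is for cytotoxicity meaning loss of cell viability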
# How it was run: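 72 h cell-killing screen, 500 cells/well, CellTiter-Glo luminescence. Paired lines KB-3-1/KB-8-5-11; P-gp dependence checked by tariquidar co-treatment and HEK-293 MDR-19 versus empty-vector cells.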
# [2] = molecular target: Glutathione peroxidase 1 (Homo sapiens) (UniProt P07203); test: Primary qHTS Assay for Inhibitors of Recombinant Selenoprotein Glutathione Peroxidase 1 (GPX1) (AID 1845191); note: nearly all actives have a fitted effect of over 65% in size; note: potency is the fitted concentration of half-maximal effect
# How it was run: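 GPX1 10 nM, GR 100 nM, GSH 1 mM, NADPH 0.5 mM, CHP 0.5 mM (final). 30-min cpd preincubation, RT. Ex340/Em450 read t=0, t=15 min.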
# [3] = molecular target: Calcium and integrin-binding protein 1 (Homo sapiens) (UniProt Q99828); test: Primary qHTS for Identification of Calcium Integrin Binding Protein 1 (CIB1) Competitor (AID 1508620);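 note: GST tagged CIB1 binding a fluorescein labelled alphaIIb integrin peptide tracer; top concentration of the series differs between compounds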
# How it was run: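 Fluorescence polarization competition: CIB1-GST (1 uM final) preincubated with compound 15 min at room temperature, then FITC-labeled alphaIIb peptide (100 nM final) added for another 15 min. Polarization read at Ex 480/Em 540.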
# [4] = Primary qHTS for inhibitors of nuclear receptor binding SET domain protein 2 (NSD2) in an isogenic RCH-ACV NSD2 p.E1099K mutant (9B) (AID 1645876); note: nearly all actives have a fitted effect of over 70% in size; note: potency is the fitted concentration of half-maximal effect
# [5] = Primary qHTS for inhibitors of nuclear receptor binding SET domain protein 2 (NSD2) in an RCH-ACV wild type WT cells (2C) (AID 1645877); note: nearly all actives have a fitted effect of over 70% in size; note: potency is the fitted concentration of half-maximal effect
# [6] = molecular target: N-terminal Xaa-Pro-Lys N-methyltransferase 1 (Homo sapiens) (UniProt Q9BV86); test: Confirmatory qHTS for Inhibitors of N-terminal methyltransferase 1 (NTMT1): MTaseGlo Assay (AID 1645874); note: potency is the fitted concentration of half-maximal effect; nearly all actives have a fitted effect of over 65% in size
# How it was run: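 Enzyme mix (125 nM NTMT1, 100 uM SAM) + compound, 15 min RT; + 1 uM SPKRIA, 30 min RT, dark; MTase-Glo reagent 30 min, detection solution 30 min; luminescence. % inhibition vs no-enzyme/DMSO controls, 4-parameter Hill fit.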
# [7] = molecular target: Catechol O-methyltransferase (Homo sapiens) (UniProt P21964); test: Confirmatory Screen for Target Class Profiling of Small Molecule Inhibitors of Methyltransferases (AID 1745852; calls by dose curve; note: potency is the fitted concentration of half-maximal effect); conditions: MTase-Glo luminescence, SAH detection, recombinant enzyme; measured here: COMT max response; stronger effect = lower value
# [8] = molecular target: Guanidinoacetate N-methyltransferase (Homo sapiens) (UniProt Q14353); test: as above; conditions: activity change, negative = inhibition: at 57.3 µM (top of the series) unless noted
# [9] = molecular target: Nicotinamide N-methyltransferase (Homo sapiens) (UniProt P40261); test: as above; conditions: MTase-Glo luminescence, SAH detection, recombinant enzyme; measured here: NNMT max response; stronger effect = lower value
# [10] = molecular target: Phenylethanolamine N-methyltransferase (Homo sapiens) (UniProt P11086); test: as above; conditions: MTase-Glo luminescence, SAH detection, recombinant enzyme; measured here: PNMT max response; stronger effect = lower value
# [11] = NCATS anti-infectives library activity on HEK293 viability as a counter-qHTS vs the C. elegans viability qHTS (AID 1745854);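 note: HEK293 cells exposed to compounds for 24 hr before the viability read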
# How it was run: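 Counter-screen for cytotoxicity: HEK293, 24 hr, 37C, compounds up to 41.7 uM final (a dilution series, 1:5). Readout CellTiter-Glo luminescence, 10 min RT. Digitonin control, 83.3 uM final.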
# [12] = qHTS to identify inhibitors of the type 1 interferon - major histocompatibility complex class I in skeletal muscle: primary screen against the NCATS Mechanism Interrogation Plate v5.0 (MIPE) Libary (AID 1347411); note: nearly all actives have a fitted effect of over 65% in size; note: potency is the fitted concentration of half-maximal effect
# How it was run: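 Seed engineered human myoblasts (HLA-B HiBit) in medium without dexamethasone containing 4 ng/ml IFN-beta; after 1 hr add compound titrations (top 46 uM final). Incubate 24 hrs at 37 C, lyse 10 min with HiBiT reagent, read luminescence.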
# [13] = molecular target: Phospholipid hydroperoxide glutathione peroxidase GPX4 (Homo sapiens) (UniProt P36969); test: Primary qHTS Assay for Inhibitors of Recombinant Selenoprotein Glutathione Peroxidase 4 (GPX4) (AID 1845192); conditions: outcome: dose series up to 50 µM unless noted; note: nearly all actives have a fitted effect of over 65% in size
# How it was run: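 qHTS, GR-coupled: GPX4 200 nM + cpd 30 min RT → GSH 1 mM, NADPH 0.5 mM, GR 100 nM → CHP 0.5 mM start; fluor 340/450 at t0 and t15 min; no-enzyme wells as control.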
# [14] = qHTS drug screen for cell cycle checkpoint inhibitors in PARPi-resistant BRCA-mutant ovarian cancer cell lines. (AID 1963452; calls by dose curve); conditions: PEO1/OlaR viability, CellTiter-Glo luminescence, 96 h, stronger effect = lower value
# How it was run: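 PEO1, PEO4 and PEO1/OlaR ovarian cancer cells, 600 per well, exposed 96 h at 37C to a dilution series. Viability read by CellTiter-Glo luminescence, normalized to DMSO and empty wells; activity summarized as Z-AUC.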
# [15] = measured here: PEO1 parental Z-AUC
# Phospholipid hydroperoxide glutathione peroxidase GPX4 (Homo sapiens), sequence (P36969 whole entry, looked up): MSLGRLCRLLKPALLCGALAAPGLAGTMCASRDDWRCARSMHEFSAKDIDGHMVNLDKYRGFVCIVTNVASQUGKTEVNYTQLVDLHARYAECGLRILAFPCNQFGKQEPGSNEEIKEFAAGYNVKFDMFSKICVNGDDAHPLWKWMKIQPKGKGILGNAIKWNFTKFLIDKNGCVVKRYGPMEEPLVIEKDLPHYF
# Calcium and integrin-binding protein 1 (Homo sapiens), sequence (Q99828 whole entry, looked up): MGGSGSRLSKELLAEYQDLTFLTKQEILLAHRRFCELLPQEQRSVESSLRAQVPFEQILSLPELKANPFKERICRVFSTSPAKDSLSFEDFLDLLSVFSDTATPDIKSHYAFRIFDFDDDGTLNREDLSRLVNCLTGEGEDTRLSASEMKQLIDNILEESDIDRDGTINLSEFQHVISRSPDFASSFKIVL
# Glutathione peroxidase 1 (Homo sapiens), sequence (P07203 whole entry, looked up): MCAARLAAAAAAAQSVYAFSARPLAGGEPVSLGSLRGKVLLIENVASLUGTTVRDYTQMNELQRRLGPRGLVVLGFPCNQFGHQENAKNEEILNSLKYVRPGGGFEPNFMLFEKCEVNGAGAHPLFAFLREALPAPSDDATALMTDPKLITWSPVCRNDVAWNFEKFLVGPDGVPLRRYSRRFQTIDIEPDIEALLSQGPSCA
# Nicotinamide N-methyltransferase (Homo sapiens), sequence (P40261 whole entry, looked up): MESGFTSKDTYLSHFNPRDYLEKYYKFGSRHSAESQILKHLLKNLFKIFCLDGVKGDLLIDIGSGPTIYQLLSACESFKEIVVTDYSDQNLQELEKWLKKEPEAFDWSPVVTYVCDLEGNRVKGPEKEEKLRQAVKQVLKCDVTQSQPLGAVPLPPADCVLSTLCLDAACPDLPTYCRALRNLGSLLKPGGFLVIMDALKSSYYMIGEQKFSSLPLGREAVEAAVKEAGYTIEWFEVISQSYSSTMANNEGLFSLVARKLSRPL
# Phenylethanolamine N-methyltransferase (Homo sapiens), sequence (P11086 whole entry, looked up): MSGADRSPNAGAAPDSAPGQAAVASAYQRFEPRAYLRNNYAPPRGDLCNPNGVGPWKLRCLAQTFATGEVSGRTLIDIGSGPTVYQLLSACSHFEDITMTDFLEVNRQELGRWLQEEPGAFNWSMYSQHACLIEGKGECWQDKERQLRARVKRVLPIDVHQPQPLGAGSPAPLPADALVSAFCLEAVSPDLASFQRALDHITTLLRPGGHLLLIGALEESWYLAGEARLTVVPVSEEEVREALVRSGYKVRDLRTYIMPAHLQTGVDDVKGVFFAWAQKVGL
# Catechol O-methyltransferase (Homo sapiens), sequence (P21964 whole entry, looked up): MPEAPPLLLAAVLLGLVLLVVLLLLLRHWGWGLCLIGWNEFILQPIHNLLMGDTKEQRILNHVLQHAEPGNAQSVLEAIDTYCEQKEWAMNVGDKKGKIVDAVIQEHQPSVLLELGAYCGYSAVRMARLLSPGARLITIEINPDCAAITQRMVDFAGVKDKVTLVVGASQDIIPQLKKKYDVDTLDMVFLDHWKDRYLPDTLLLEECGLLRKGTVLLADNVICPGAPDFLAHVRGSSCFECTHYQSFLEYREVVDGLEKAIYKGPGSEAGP
# N-terminal Xaa-Pro-Lys N-methyltransferase 1 (Homo sapiens), sequence (Q9BV86 whole entry, looked up): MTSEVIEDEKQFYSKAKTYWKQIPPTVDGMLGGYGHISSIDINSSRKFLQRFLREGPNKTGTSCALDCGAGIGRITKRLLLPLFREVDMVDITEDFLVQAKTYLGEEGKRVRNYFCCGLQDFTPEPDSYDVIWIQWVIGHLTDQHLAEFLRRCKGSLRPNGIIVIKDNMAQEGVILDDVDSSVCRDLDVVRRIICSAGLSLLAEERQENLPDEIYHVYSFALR
compound,measurement,setting,value
CCCn1cnc2c(NCc3ccc(C)s3)nc(N[C@H](CC)CO)nc21,Potency,[1],inactive
same,Potency,[2],inactive
O=C1CCCC2=C1C(c1ccncc1Br)N=C(Nc1nc3ccccc3o1)N2 (centres undefined),Potency,[1],inactive
same,outcome,[3],inactive
same,Potency,[2],inactive
CC(=O)[C@H]1CCC2C3CCC4=CC(=O)CC[C@]4(C)C3[C@H](O)C[C@@]21C (some centres undefined),Potency,[1],inactive
same,Potency,[4],inactive
same,Potency,[5],inactive
same,Potency,[2],inactive
Clc1cc(Cl)c2c(c1)N=C1CCCCCN1C2,Potency,[1],inactive
same,Potency,[4],inactive
same,Potency,[5],inactive
same,Potency,[2],inactive
CN(Cc1nccs1)c1ncnc2ccc(-c3ccc4c(c3)OCO4)cc12,Potency,[1],inactive
same,outcome,[3],inactive
same,Potency,[6],11.5 µM (active)
same,activity,[7],-82.4%
same,Potency,[8],24.1 µM (active)
same,activity,[9],-71.7%
same,activity,[10],-84.4%
same,Potency,[2],inactive
Nc1ncnc2c1ncn2[C@H]1O[C@H](CO)[C@@H](O)[C@@H]1O,Potency,[1],inactive
same,Potency,[4],39.8 µM (active)
same,Potency,[5],39.8 µM (active)
Cc1cc(-c2nc(C(=O)Nc3cn(C4CCOCC4)nc3C(N)=O)co2)ccn1,Potency,[1],16.4 µM (active)
same,Potency,[4],9.2 µM (active)
same,Potency,[5],16.4 µM (active)
same,Potency,[2],inactive
OC[C@H]1O[C@@H](O[C@@H]2OC=C[C@H]3[C@H](O)[C@@H]4O[C@]4(CO)[C@@H]23)[C@H](O)[C@@H](O)[C@@H]1O,Potency,[1],inactive
same,Potency,[4],inactive
same,Potency,[5],inactive
same,outcome,[11],inactive
CCCCCCCCCCCCCCCCOCCCOP(=O)(O)COC(CO)Cn1ccc(N)nc1=O (centres undefined),Potency,[1],8.2 µM (active)
same,Potency,[12],inactive
same,outcome,[3],inactive
same,Potency,[5],18.6 µM (active)
same,Potency,[2],inactive
same,Potency,[13],inactive
same,Z-AUC,[14],0.0641 (inactive)
same,Z-AUC,[14]; [15],-0.362
same,Z-AUC,[14]; measured here: PEO4 Z-AUC,-0.397
COc1ccc2c(c1O)OC(C)(C)c1c-2ccc2c1C(=O)N(c1ccc(C(=O)c3ccccc3)cc1)C2=O,Potency,[1],inactive
same,Potency,[2],inactive
O=C1c2ccccc2-c2nc3nnnn3nc21 (tested in a mixture with another compound),Potency,[1],0.92 µM (active)
same,Potency,[4],0.082 µM (active)
same,Potency,[5],0.184 µM (active)
same,activity,[7],-95.2%
same,Potency,[8],0.482 µM (active)
same,activity,[9],-67.5%
same,activity,[10],-24.7%
same,Potency,[2],16.1 µM (active)
Nc1ccn([C@H]2O[C@@H](CO)[C@H](O)[C@H]2O)c(=O)n1,Potency,[1],3.66 µM (active)
same,Potency,[4],0.0206 µM (active)
same,Potency,[5],0.0164 µM (active)
Cn1cc(-c2cc(Oc3cc(F)c(NC(=O)C4(C(=O)Nc5ccccc5)CC4)cc3F)ccn2)cn1,Potency,[1],18.4 µM (active)
same,Potency,[12],29.4 µM (active)
same,Potency,[4],9.34 µM (active)
same,Potency,[5],13.2 µM (active)
same,Potency,[2],inactive
same,Potency,[13],inactive
same,Z-AUC,[14],0.797 (inactive)
same,Z-AUC,[14]; [15],-0.238
same,Z-AUC,[14]; measured here: PEO4 Z-AUC,0.178
COc1ccc(CCNCc2ccc(OCc3ccc(Cl)nc3)c(OC)c2)cc1OC,Potency,[1],inactive
same,Potency,[2],inactive
CC(C)C(N)C(=O)OCC(CO)OCn1cnc2c(=O)[nH]c(N)nc21 (centres undefined),Potency,[1],inactive
same,Potency,[12],inactive
same,Potency,[4],inactive
same,Potency,[5],inactive
same,Potency,[2],inactive
same,Potency,[13],inactive
same,Z-AUC,[14],0.614 (inactive)
same,Z-AUC,[14]; [15],1.06
same,Z-AUC,[14]; measured here: PEO4 Z-AUC,1.36
